Lamin A splicing – modulators of lamin A splicing | Potency, µM (highest dose often 46.1 µM), hits mostly inhibitors | 200,000 tested, 0.01% active | HeLa LMNA splicing GFP/RFP minigene ratio, 48 h; active means well fitted inhibition curve with a large enough effect in the signal ratio, with a control signal flat, not every such curve was filed as active; inconclusive means small, poorly fitted or top-dose-only effect, or effect the other way, or a change in a side signal; the % refers to the signal ratio
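S3 HeLa stable clones carrying a lamin A-EGFP splicing minigene plus DsRed2 were seeded at 600 cells/well in Opti-MEM with 2% FBS, pin-dosed and incubated 48 h at 37°C. Acumen cytometry (488 nm) gave the GFP/RFP total-intensity ratio.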
HTT aggregate – inhibitors of mutant huntingtin aggregate formation in PC12 cells | 220,000 tested, 1.1% active | Potency, µM (highest dose often 46.1 µM), usual class: inhibitors | AID 1688 | PC12 HttQ103-GFP aggregates, Acumen cytometry, 40 h; further: nearly all actives have a fitted effect of over 60% in size
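Aggregate formation scored by laser-scanning cytometer (488 excitation, 500–530 emission) in lysed PC12 cells expressing Q103-GFP after 100 nM tebufenozide induction; library tested in dose series, with ATPLite reagent added in the multiplex.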
Luc counter – Kinase-Glo luciferase inhibition (counter-screen); Q27757; AID 1379; Potency, µM (doses to about 38.3 µM), hits mostly inhibitors; Kinase-Glo luciferase, ATP luminescence, 8 min; 200,000 tested, 0.28% active; further: nearly all actives have a fitted effect of over 60% in size
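Light output from Kinase-Glo luciferase with luciferin and 10 uM ATP in 50 mM imidazole pH 7.2, KCl, MgCl2, Tween 20, BSA; compound pin-delivered, 8-min ambient incubation, then luminescence read.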
ALDH1A1 inh – inhibitors of human aldehyde dehydrogenase 1A1. Purified ALDH1A1, NADH fluorescence, propionaldehyde substrate. 220,000 tested, 7.3% active. AID 1030. Potency, µM (top dose mostly 75.3 µM), usual class: inhibitors. P00352; active means well fitted inhibition curve with a large enough effect, not every such curve was filed as active; inconclusive means small, poorly fitted or top-dose-only effect, or another doubt; inactive means no such curve, though single readings can be large or run the other way
Target sequence (P00352 whole entry, looked up): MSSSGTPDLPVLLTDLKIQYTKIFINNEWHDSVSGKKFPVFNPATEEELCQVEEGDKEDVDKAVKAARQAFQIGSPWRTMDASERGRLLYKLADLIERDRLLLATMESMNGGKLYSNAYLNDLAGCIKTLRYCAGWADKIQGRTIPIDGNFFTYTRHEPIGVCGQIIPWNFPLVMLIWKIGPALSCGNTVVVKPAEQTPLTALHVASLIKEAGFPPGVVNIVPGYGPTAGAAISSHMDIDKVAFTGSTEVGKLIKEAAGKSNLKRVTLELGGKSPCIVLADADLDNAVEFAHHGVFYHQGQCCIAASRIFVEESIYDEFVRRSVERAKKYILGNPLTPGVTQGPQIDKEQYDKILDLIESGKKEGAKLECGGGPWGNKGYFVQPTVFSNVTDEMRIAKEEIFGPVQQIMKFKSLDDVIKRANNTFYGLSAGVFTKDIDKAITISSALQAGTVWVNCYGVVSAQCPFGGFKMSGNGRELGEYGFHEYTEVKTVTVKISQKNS
HPGD block – HPGD (human) dehydrogenase inhibition; P15428; purified HPGD, NADH fluorescence kinetic, PGE2 substrate; Potency, µM, hits mostly inhibitors; 150,000 tested, 4.3% active; AID 894; active means well fitted inhibition curve with a large enough effect, not every such curve was filed as active; inconclusive means small, poorly fitted or top-dose-only effect, or another doubt; inactive means no such curve, though single readings can be large or run the other way
Target sequence (P15428 whole entry, looked up): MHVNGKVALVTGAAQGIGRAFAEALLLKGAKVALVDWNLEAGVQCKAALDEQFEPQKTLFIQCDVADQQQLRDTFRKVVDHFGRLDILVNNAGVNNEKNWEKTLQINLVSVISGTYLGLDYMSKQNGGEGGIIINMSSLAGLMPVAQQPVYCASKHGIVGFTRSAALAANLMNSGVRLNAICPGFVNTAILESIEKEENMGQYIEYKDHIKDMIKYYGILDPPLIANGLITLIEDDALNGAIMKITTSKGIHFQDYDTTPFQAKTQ
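20 nM HPGD preincubated 15 min at room temperature with compound in 50 mM Tris-HCl pH 8, 0.01% Tween 20. Started with 1 mM NAD+ and 30 uM prostaglandin E2; NADH fluorescence (360/450 nm) read 5 times over 30-s intervals, last minus first.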
HTT cytoprotect – protects HTT-Q103 PC12 cells, measured by ATP | PC12 HTT-Q103 induced, cytoprotection, ATP luminescence, 40 h | Potency, µM (top dose mostly 56.4 µM), hits mostly activators | 230,000 tested, 0.14% active | AID 1471; further: nearly all actives have a fitted effect of over 45% in size
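PC12 cells stably carrying ecdysone-inducible Htt exon 1 (Q103)–GFP were induced with 100 nM tebufenozide (final) alongside library compounds in a dose series. Cytoprotection was scored as retained ATP by ATPlite luminescence.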
Of the large screens only hits and unclear results are named; the others gave an inactive call; ! = a repeat was not active. This is a sample that favours compounds with a hit; in the whole collection about 9% have one here. Unless noted, the call rests on the fitted dose curve; in most records, active means well fitted curve in the direction sought with a large enough effect; inconclusive means small, poorly fitted or top-dose-only effect, or another doubt; inactive means no such curve, though single readings can be large; an effect the other way counts as inactive or inconclusive.

Cc1cc(C)c2c(-n3cccc3)c(C(=O)NNS(=O)(=O)c3ccc(Br)cc3)sc2n1	ALDH1A1 inh 0.0891µM
COc1cccc(C(=O)NCC(=O)OCC(=O)c2ccccc2)c1	none (no result: HTT cytoprotect)
COc1ccc(NC(=S)NC(NC(=O)c2ccccc2Cl)C(Cl)(Cl)Cl)c([N+](=O)[O-])c1 (centres undefined)	ALDH1A1 inh 8.9µM
COc1ccc(CNC(=O)C(c2ccncc2)N(C(=O)Cc2cccs2)c2ccccc2)cc1 (centres undefined)	none
CCCn1c(SCC(=O)Nc2ccccc2-c2ccccc2)nnc1-c1ccoc1C	Lamin A splicing inconclusive, ALDH1A1 inh 32µM
Cc1ccccc1-n1nnnc1SCC(N)=O	ALDH1A1 inh inconclusive
CCOC(=O)CSc1nnnn1-c1cccc2ccccc12	ALDH1A1 inh 1.8µM, HPGD block 25µM
COc1ccc(OC)c2sc(N3CCc4ccccc4C3)nc12	ALDH1A1 inh inconclusive (no result: HPGD block)
Cc1noc(NS(=O)(=O)c2ccc(N/C=C\C(=O)c3cccc4ccccc34)cc2)c1C	ALDH1A1 inh 4µM (no result: Lamin A splicing, HPGD block)
Clc1nssc1=Nc1ccc(Br)cc1	HTT aggregate inconclusive, ALDH1A1 inh 1.8µM (no result: Lamin A splicing, HPGD block)
COc1ccccc1CC(=O)N1CCN(c2cccc(C(F)(F)F)c2)CC1	Lamin A splicing inconclusive, HTT aggregate 12.6µM
CCOc1ccc(/C=N/NC(=O)c2[nH]ncc2Br)c(O)c1	Lamin A splicing inconclusive, Luc counter 11µM (no result: HTT aggregate, HPGD block, HTT cytoprotect)
Cc1cc(N2CCN(c3nc4ccccc4s3)CC2)n2ncnc2n1	HTT aggregate 11µM, ALDH1A1 inh inconclusive
O/N=C/c1ccn(-c2ccc(Br)cc2)c1	none (no result: HPGD block)
Cc1ccc(S(=O)(=O)N2CCC(=O)N(C(COCc3ccc(Cl)cc3)C(C)C)CC2)cc1 (centres undefined)	Lamin A splicing inconclusive, ALDH1A1 inh inconclusive (no result: HTT cytoprotect)
O=C(NC(=S)Nc1nc(-c2ccccc2)cs1)c1cccnc1	ALDH1A1 inh 8.9µM (no result: Lamin A splicing, HPGD block)
CC(C)(C)C(=O)NC(=S)Nc1cc(C(F)(F)F)ccc1N1CCOCC1	ALDH1A1 inh 19µM
CCOC(=O)c1ccc(/C=C2/C=C(c3ccccc3)N(c3ccc(Cl)c(C(=O)O)c3)C2=O)cc1	Lamin A splicing inconclusive, ALDH1A1 inh 11µM (no result: HTT cytoprotect)
CNC(=O)CSc1nnc(-c2ccncc2)n1Cc1ccccc1	none
COc1ccc2ccccc2c1/C=N/NC(=O)c1sc(N)c(C#N)c1C	ALDH1A1 inh inconclusive
O=C(ONC1=NCCCCC1)c1ccc(Cl)cc1	none
Nc1ccc(-c2nc3cc(N)ccc3s2)cc1	ALDH1A1 inh inconclusive (no result: HPGD block)
O=C(CCC(=O)c1ccc(Oc2ccccc2)cc1)Nc1cccc(Cl)c1Cl	Lamin A splicing inconclusive
Cc1ccc(C(=O)OCC(=O)Nc2c(C)n(C)n(-c3ccccc3)c2=O)cc1[N+](=O)[O-]	none (no result: HPGD block)
COc1ccc(-n2nnnc2SCC(=O)Nc2ccccc2N2CCOCC2)cc1	Lamin A splicing inconclusive (no result: HPGD block)
O=C1N(Cc2ccccc2F)c2ccccc2C12OCCCO2	ALDH1A1 inh 22µM
COc1ccc(-c2cc(C(C)=O)c(C)n2CCC(=O)Nc2cc(C)ccc2OC)cc1	none (no result: HTT aggregate, Luc counter, ALDH1A1 inh, HPGD block, HTT cytoprotect)
Cc1ccc(-c2cc(NC(=O)CCl)n(-c3ccccc3)n2)cc1	Lamin A splicing inconclusive, HTT aggregate inconclusive, ALDH1A1 inh 0.5µM
Cc1ccc(C)c(N(Cc2cc3ccc(C)cc3[nH]c2=O)C(=O)c2ccco2)c1	none (no result: Lamin A splicing, Luc counter, ALDH1A1 inh, HPGD block)
CCc1c(C)nc2ncnn2c1NCCc1ccccc1	HTT aggregate 10µM
COc1ccc(C(=O)c2coc3c2C(=O)C(=O)c2ccccc2-3)cc1	none (no result: Lamin A splicing, Luc counter, ALDH1A1 inh, HPGD block)
O=S(=O)(NC(=S)NC1CCCCC1)c1cccs1	ALDH1A1 inh 5.6µM (no result: Lamin A splicing, HPGD block, HTT cytoprotect)
Cc1ccc(CSCC(=O)NCCCN2CCOCC2)cc1	none (no result: HPGD block)
CC(=O)c1ccc(NC(=O)Cn2nc(C)c([N+](=O)[O-])c2C)cc1	ALDH1A1 inh inconclusive (no result: HPGD block)
Cc1ccc(NC(=O)CN2CCc3ccccc3C2)cc1S(=O)(=O)N(C)C	ALDH1A1 inh inconclusive (no result: HPGD block)
Cc1ncoc1C(=O)N1CCCC(C(=O)c2ccc(Oc3ccccc3)cc2)C1 (centres undefined)	ALDH1A1 inh 2.8µM (no result: Lamin A splicing, Luc counter, HPGD block)
CCOC(=O)c1cc2c(nc1NC(=S)Nc1ccccc1)CC(C)(C)OC2	ALDH1A1 inh 14µM
C/C=C/CSc1nc2c(c(=O)[nH]c(=O)n2C)n1Cc1ccc(C)cc1	ALDH1A1 inh 10µM, HPGD block 17.8µM
COc1ccc(-c2nnc(CSc3nnc(-c4ccncc4)n3C3CCCCC3)o2)cc1OC	none
CCOC(=O)N1CCN(C(=O)CSCc2ccccc2)CC1	none
COc1ccc(CN2C(=O)C(O)(CC(=O)c3c(C)n[nH]c3C)c3ccccc32)cc1OC (centres undefined)	ALDH1A1 inh 3.55µM
COc1ccc(C2C(C#N)=C(SC)NC3=C2C(=O)CC(C)(C)C3)cc1 (centres undefined)	ALDH1A1 inh 14µM
CC1=CN2C(=N)/C(=C/c3ccco3)C(=O)N=C2S1	Lamin A splicing inconclusive, ALDH1A1 inh 13µM (no result: HTT cytoprotect)
Nc1nc(SCc2ccccc2Cl)[nH]c(=O)c1-c1ccccc1	Lamin A splicing inconclusive
O=C(C1=C[C@H](c2ccc(C(F)(F)F)cc2)C[C@H](OCc2ccc(CO)cc2)O1)N1CCCCCCC1	ALDH1A1 inh inconclusive (no result: Lamin A splicing, Luc counter, HPGD block)
O=C(c1ccc(COc2ccccc2Cl)o1)N1CCCC1	Lamin A splicing inconclusive
COc1ccc(C2(C(F)(F)F)NC(=O)N(C)C(=O)N2C)cc1 (centres undefined)	none
Cn1ccnc1SCC(=O)Nc1sccc1C#N	ALDH1A1 inh 25.1µM
COCCn1c(=O)[nH]c2cc(C(=O)N3CCN(c4ccccc4OC)CC3)ccc2c1=O	none
CC(Oc1ccc(-c2nccc(-c3ccccn3)n2)cc1)C(=O)NN (centres undefined)	ALDH1A1 inh 17.8µM
Cc1nc(N)c(C#N)c(-c2cccnc2)c1C	HTT aggregate 6.3µM
COc1ccccc1N1CCN(C[C@@H](O)COc2cccc3ccccc23)CC1	Lamin A splicing inconclusive, ALDH1A1 inh inconclusive (no result: HTT aggregate)
O=C(CSc1ncnc2nc[nH]c12)c1ccccc1	Lamin A splicing inconclusive, HTT aggregate inconclusive, ALDH1A1 inh 28µM!, HPGD block 28µM!

Screens (PubChem)
